We go through eight compounds from the supplement of paper PMC13094657.

± gives the standard deviation of the averaged measurements.
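Further: viability of the cells left after supernatant collection, read with Deep Blue dye added for 4 h, as absorbance at 570 nm minus 600 nm.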

For the experiment, the system named is MDA-MB-231. The experiment in a line: cell viability relative to vehicle unstimulated control (fraction); higher = more viable cells. Particulars: pre-treatment time: 18 h then 24 h IFNg/TNF.
For `CC(C)=CCC[C@](C)(O)[C@@H]1CC=C(C)CC1` [Levomenol] (compound dose: 10 uM), the cell viability is 0.676 ± 0.54.
Take `COC(=O)[C@@]1(C)CC[C@]2(C(=O)O)CC[C@]3(C)C(=CC[C@@H]4[C@@]5(C)C[C@H](O)[C@H](O)[C@@](C)(CO)[C@@H]5CC[C@]43C)[C@@H]2C1` [Phytolaccagenin] (compound dose: 10 uM): the cell viability was determined as 0.924 ± 0.049.
As to `COC(=O)c1cccnc1` [Methyl nicotinate] (compound dose: 10 uM), the cell viability came out at 0.974 ± 0.037.
In the case of `CC1(C)[C@@H](O[C@H]2O[C@H](C(=O)O)[C@@H](O)[C@H](O)[C@H]2O[C@@H]2O[C@H](C(=O)O)[C@@H](O)[C@H](O)[C@H]2O)CC[C@]2(C)[C@H]3C(=O)C=C4[C@@H]5C[C@@](C)(C(=O)O)CC[C@]5(C)CC[C@@]4(C)[C@]3(C)CC[C@@H]12` [Ammonium glycyrrhizinate] (compound dose: 10 uM), the cell viability is 0.952 ± 0.033.
Turning to `C=C1CCC[C@]2(C)C[C@@H]3OC(=O)C(C)=C3C[C@@H]12` [Atractylenolide II] (compound dose: 10 uM), the cell viability turned out to be 1.03 ± 0.018.
Take `COc1cc2c(=O)c3c(O)c([C@@H]4O[C@H](CO[C@@H]5OC[C@](O)(CO)[C@H]5O)[C@@H](O)[C@H](O)[C@H]4O)c(O)cc3oc2cc1O` [Polygalaxanthone III] (compound dose: 10 uM): the cell viability was found to be 1 ± 0.048.
Take `CC12CCC(CC1)C(C)(C)O2` [1,8-cineole] (compound dose: 10 uM): the cell viability is 0.978 ± 0.067.
For `C=C1C(OC(C)=O)C(OC(C)=O)C(OC(=O)c2cccnc2)C(C)(C)C=CC(C)C(OC(C)=O)C2(O)CC(C)(OC(C)=O)C(OC(=O)c3ccccc3)C2C1OC(C)=O` (stereo not drawn) [Pepluanin A] (compound dose: 10 uM), the cell viability came to 1.11 ± 0.017.
